Pf apPOL block: Pf-apPOL DNA polymerase inhibition | Recombinant Pf-apPOL, molecular beacon fluorescence, 1.5 h | inhibition, % at 10 µM | 210,000 tested, 0.25% active | AID 1794808
mHTT-CaM PPI inh: inhibitors of human mutant huntingtin-calmodulin interaction; AlphaScreen His-mHTT/GST-CaM binding, luminescence; inhibition, % at 15 µM; 190,000 tested, 3.6% active; AID 1671202
A number is an active result; n = inactive; x = not tested or not shown. Shown are actives, neighbours in structure and some others; about 3.5% of the full set was active somewhere. Rule as the data show it: active = inhibition above about 50%; inactive = the rest.

SMILES	Pf apPOL block	mHTT-CaM PPI inh
CCCCC[C@@H](C)N1C[C@@H](COCc2ccccc2)Oc2cc(N3CC[C@@H](N(C)C)C3)ccc2S1(=O)=O	n	100
CC(=O)N1CCN(C(=O)c2cc3cn(C(C)C)cc3s2)CC1	n	n
O=C(CN1C(=O)c2ccccc2C1=O)Nc1ccc(Cl)cc1	n	n
O=C(NCc1ccncc1)C(=O)Nc1ccc(Cl)c(Cl)c1	n	n
Cc1[nH]c(C(=O)N2CCC(CC(=O)NCCCOC(C)C)CC2)c(C)c1C	n	n
c1ccc(-c2csc(NCc3ccco3)n2)cc1	n	n
Cn1cc(C(=O)Nc2ccc3c(c2)CCC3)c2ccccc2c1=O	n	50.0
CC(=O)NC(c1ccccc1)c1cc([N+](=O)[O-])c2cccnc2c1O (stereo unspecified)	n	100
Cc1ccc(/C=c2\sc3nnc(-c4ccccc4Cl)n3c2=O)o1	n	n
O=C1C=CC(=O)N1c1ccc(-c2nc3ccccc3o2)cc1	n	53
COc1ccc(S(=O)(=O)N=C2C=CC(=O)c3ccccc32)cc1	n	98.0
Cc1ccc(C2CC(c3ccccc3)n3nnnc3N2)cc1 (stereo unspecified)	n	n
CC(=O)Nc1ccc(N=Cc2nc(-c3ccccc3Br)oc2O)cc1	n	n
N#Cc1c([N+](=O)[O-])cc([N+](=O)[O-])cc1S(=O)(=O)Cc1ccccc1	n	79.0
O=C1NC(=Nc2ccc(F)cc2)S/C1=C/c1ccc(O)c(O)c1	n	57.0
O=C(c1ccc(-c2ccc(Cl)cc2)o1)N1CCN(c2ccc([N+](=O)[O-])cc2Cl)CC1	n	n
Nc1c2c(-c3cccc(F)c3)nc(N3CCCC3)nc2nn1-c1ccc(F)cc1	n	n
COc1c(S(=O)(=O)NCCN2CCOCC2)ccc(Cl)c1Cl	n	n
CSc1nc(N)nc(SC/C=C/c2ccccc2)c1C#N	n	n
O=C(Oc1ccc2c(=O)c(-c3ccccc3)coc2c1)C1CC1	n	n
Cn1cccc1C(=O)N1CCC(CCOc2ccccc2)CC1	n	58
Cc1ccc2nc(NC(=O)CSc3ccc4nnc(-c5ccccn5)n4n3)sc2c1	n	79.5
Cn1cc(C(=O)NCCc2c[nH]c3ccccc23)c2[nH]c(=O)n(Cc3ccccc3)c(=O)c21	n	56
Cn1ncc(N2CCCC(C(=O)NCc3cccs3)C2)cc1=O (stereo unspecified)	n	n
Oc1cccc(C=Nc2c(-c3ccco3)nc3ccccn23)c1	n	n
SMILES	Pf apPOL block	mHTT-CaM PPI inh
CC(=O)N(C1=C(N2CCCC2)C(=O)c2ccccc2C1=O)c1cccc(Cl)c1	n	100
COc1ccc(NC(=O)c2nn3c(c2Cl)NC(c2ccco2)CC3C(F)(F)F)cc1OC (stereo unspecified)	n	n
O=C(c1cccs1)N1CCN(c2cc(N3CCCCCC3)c(F)cc2[N+](=O)[O-])CC1	n	59.7
Cc1ccc(CNC(=O)c2cn(-c3cccc(Cl)c3)nn2)cc1	n	n
CCCCOc1ccc(C(=O)NCC2(c3ccccc3)CCOCC2)cc1OC	n	n
Clc1nc(NCCN2CCOCC2)nc(Nc2ccc(I)cc2)n1	n	n
O=C(Nc1cccc(Cl)c1)c1ccc(F)c(S(=O)(=O)NC2CCCC2)c1	n	n
O=C1C2=C(Nc3ccccc3SC2c2ccccc2)c2ccccc21 (stereo unspecified)	x	73
O=C(NCc1ccccc1Cl)C1CCN(S(=O)(=O)N2CCCC2)CC1	n	n
CCCNC(=O)OCC12CC3CC(CC(C3)C1)C2	n	n
NS(=O)(=O)c1ccc2c(c1)C1C=CCC1C(C(=O)O)N2 (stereo unspecified)	n	n
O=C1OCCN1C(=O)[C@H]1[C@H](c2ccc(F)cc2)C(c2ccccc2)=NN1c1ccccc1	n	n
CC1CCCCN1CCNC(=O)CN1N=C(c2ccc(Cl)cc2)CCC1=O (stereo unspecified)	n	n
CCN1C(=O)NC(=O)/C(=C/c2cn(CCOc3ccccc3C)c3ccccc23)C1=O	n	61
OC(COCCC12CC3CC(CC(C3)C1)C2)CN1CCN(c2ccccc2)CC1 (stereo unspecified)	n	54.6
CC1(C)C(C=C(Cl)Cl)C1C(=O)Nc1sc2c(c1C(N)=O)CCCC2 (stereo unspecified)	n	100
Cc1ccc(N2CCC(NC(=O)NC(C)C)C2=O)cc1C (stereo unspecified)	n	n
Cc1nn(Cc2ccc(F)cc2)c(C)c1NC(=O)c1noc2c1CCCCC2	n	53
O=C(c1cccs1)N1CCN(c2cc(N3CCCCC3)c(F)cc2[N+](=O)[O-])CC1	n	51
CCNS(=O)(=O)c1cccc2c1C(=O)c1ccccc1C2=O	n	n
O=C(NCc1ccco1)C1CCN(Cc2cc3ccccc3n2Cc2ccccc2)CC1	n	73
COc1ccc(C(=O)N2CCc3c(c(C(=O)NCc4ccc5c(c4)OCO5)nn3C)C2)cc1	n	n
CC(=O)Nc1ccc(OCC(=O)Nc2c(C)cccc2C)cc1	n	n
CCn1cc(CN2CCC(C(=O)NCc3cccc(OC)c3)CC2)c2ccccc21	n	n
CC(C)CNC(=O)NCc1c(-n2cccc2)sc2c1CCN(C)C2	n	n
SMILES	Pf apPOL block	mHTT-CaM PPI inh
COc1ccc(-c2noc(C3CCCN3C(=O)c3cc(F)cc(F)c3)n2)cc1 (stereo unspecified)	n	n
COc1ccc(C2N(c3nccs3)C(=O)C3CCCN32)c(OC)c1 (stereo unspecified)	n	n
COc1ccccc1C1CC(c2ccc(F)cc2)=NN1C(=O)CN1CCC(C)CC1 (stereo unspecified)	n	93
Cc1cccnc1NC(=O)c1c(O)c2cccc3c2n(c1=O)CCC3	n	n
O=C(NC1CCN(c2ccccc2C(=O)N2CCCC2)CC1)C1CCCC1	n	n
Cc1ccc(NC(=O)N2CCCC(CCC(=O)NC3CCCCC3)C2)cc1 (stereo unspecified)	n	n
CCOc1ccccc1C(=O)N1CCc2c(c(-c3nnc(SC)n3C)nn2C)C1	n	n
O=c1oc2ccc(O)cc2s1	x	n
COc1ccc(Cl)cc1NC(=O)c1cc(Cl)ccc1OC	n	n
O=c1[nH]c2ccc(N=Cc3cc(O)ccc3Br)cc2[nH]1	n	n
COc1ccc(NC(=O)CSc2ncccc2C(=O)NCc2ccccn2)c(OC)c1	n	n
Cn1c(/C(C#N)=C/c2cccc([N+](=O)[O-])c2)nc2ccccc21	n	n
O=C1CC[C@@H](OCc2ccccc2)CCN1CC[C@H](Sc1ccccc1)c1ccccc1	n	59
Cn1cccc1CN(C(=O)C1CCN(S(C)(=O)=O)CC1)C1CC1	n	n
O=C(O)c1cccc(N2C(=O)/C(=C/c3ccc([N+](=O)[O-])cc3)C=C2c2ccccc2)c1	n	n
Cc1ccc(NC(=O)c2cn(C)c(=O)c3ccccc23)c(Br)c1	n	n
Cc1nnc2ccc(S(=O)(=O)N(Cc3ccccc3)c3cc(F)cc(F)c3)cn12	n	n

Compound activity deposited in PubChem by University of Kansas High Throughput Screening Laboratory.
